Among all 5,500 compounds or so, about 2,000 (36%) were called active. Another 18% or so got no clear call; they are omitted. Cut-off read from the data, not from the text of the source: active = normalized growth mostly below about 0.91 (no sharp cut-off); inconclusive = no clear call, values can overlap the other calls; inactive = mostly above about 0.92. Some of the results follow.
Experiment: chemical genetic growth profiling, strain panel (AID 1159580);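 note: tested at 20 µM; growth read once vehicle control cultures reached saturation at 30 °C; 1 = growth at the plate median or of vehicle wells; lower values mean less growth of the strain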
Settings: growth OD

Measured: normalized growth

CCCCCCCCCCCC[C@H](C(=O)O)[C@@H](C)C(=O)O
active: S. cerevisiae deletion strains, locus YMR231W, strain pep5, hits give low values 0.927
inactive: S. cerevisiae deletion strains, locus YJR075W, strain HOC1, hits give low values 1.07 | S. cerevisiae deletion strains, locus YKL009W, strain mrt4, hits give low values 0.946 | S. cerevisiae deletion strains, locus YKL068W, hits give low values 0.996 | S. cerevisiae deletion strains, locus YKL085W, strain MDH1 (second series), hits give low values 0.975 | S. cerevisiae deletion strains, locus YKL085W, strain MDH1, hits give low values 0.975 | S. cerevisiae deletion strains, locus YKL160W, strain elf1, hits give low values 1 | S. cerevisiae deletion strains, locus YKL190W, strain CNB1, hits give low values 0.99 | S. cerevisiae deletion strains, locus YKR001C, strain vps1, hits give low values 0.982 | S. cerevisiae deletion strains, locus YKR026C, strain gcn3, hits give low values 0.965 | S. cerevisiae deletion strains, locus YKR091W, strain srl3, hits give low values 0.974 | S. cerevisiae deletion strains, locus YLL001W, strain dnm1, hits give low values 1.01 | S. cerevisiae deletion strains, locus YLL026W, hits give low values 0.987 | S. cerevisiae deletion strains, locus YLL041C, strain sdh2, hits give low values 0.973 | S. cerevisiae deletion strains, locus YLR027C, strain aat2, hits give low values 0.992 | S. cerevisiae deletion strains, locus YLR039C, strain RIC1, hits give low values 1.04 | S. cerevisiae deletion strains, locus YLR058C, strain SHM2, hits give low values 0.994 | S. cerevisiae deletion strains, locus YLR102C, strain apc9, hits give low values 1.01 | S. cerevisiae deletion strains, locus YLR113W, strain HOG1, hits give low values 0.903 | S. cerevisiae deletion strains, locus YLR221C, strain rsa3, hits give low values 1 | S. cerevisiae deletion strains, locus YLR258W, strain gsy2, hits give low values 0.979 | S. cerevisiae deletion strains, locus YLR262C, strain YPT6 (second series), hits give low values 0.934 | S. cerevisiae deletion strains, locus YLR262C, strain YPT6, hits give low values 1.12 | S. cerevisiae deletion strains, locus YLR268W, strain sec22, hits give low values 1.02 | S. cerevisiae deletion strains, locus YLR320W, strain mms22, hits give low values 1.01 | S. cerevisiae deletion strains, locus YLR330W, strain CHS5, hits give low values 0.986 | S. cerevisiae deletion strains, locus YLR342W, strain FKS1 (second series), hits give low values 1.02 | S. cerevisiae deletion strains, locus YLR342W, strain FKS1, hits give low values 0.986 | S. cerevisiae deletion strains, locus YLR357W, strain rsc2, hits give low values 0.994 | S. cerevisiae deletion strains, locus YLR370C, strain arc18, hits give low values 0.975 | S. cerevisiae deletion strains, locus YLR371W, strain rom2, hits give low values 1.01 | S. cerevisiae deletion strains, locus YLR384C, strain iki3, hits give low values 0.974 | S. cerevisiae deletion strains, locus YLR418C, strain cdc73, hits give low values 1.02 | S. cerevisiae deletion strains, locus YML016C, strain PPZ1, hits give low values 0.982 | S. cerevisiae deletion strains, locus YML032C, strain rad52, hits give low values 1.01 | S. cerevisiae deletion strains, locus YML120C, strain ndi1, hits give low values 0.991 | S. cerevisiae deletion strains, locus YML124C, strain tub3, hits give low values 0.998 | S. cerevisiae deletion strains, locus YMR058W, strain fet3, hits give low values 0.998 | S. cerevisiae deletion strains, locus YMR078C, strain ctf18, hits give low values 0.995 | S. cerevisiae deletion strains, locus YMR125W, strain sto1, hits give low values 0.98 | S. cerevisiae deletion strains, locus YMR129W, hits give low values 0.971 | S. cerevisiae deletion strains, locus YMR205C, strain PFK2, hits give low values 1 | S. cerevisiae deletion strains, locus YMR223W, strain ubp8, hits give low values 1.03 | S. cerevisiae deletion strains, locus YMR263W, strain SAP30, hits give low values 0.996 | S. cerevisiae deletion strains, locus YMR307W, strain GAS1, hits give low values 1.06 | S. cerevisiae deletion strains, locus YNL067W, strain RPL9B, hits give low values 1.01 | S. cerevisiae deletion strains, locus YNL071W, strain lat1, hits give low values 0.968 | S. cerevisiae deletion strains, locus YNL128W, strain TEP1, hits give low values 1.01 | S. cerevisiae deletion strains, locus YNL153C, strain GIM3, hits give low values 0.994 | S. cerevisiae deletion strains, locus YNL183C, strain NPR1, hits give low values 0.91 | S. cerevisiae deletion strains, locus YNL209W, strain ssb2, hits give low values 0.995 | S. cerevisiae deletion strains, locus YNL233W, strain BNI4, hits give low values 1 | S. cerevisiae deletion strains, locus YNL248C, strain rpa49, hits give low values 1 | S. cerevisiae deletion strains, locus YNL250W, strain rad50, hits give low values 1.02 | S. cerevisiae deletion strains, locus YNL271C, strain bni1, hits give low values 1.01 | S. cerevisiae deletion strains, locus YNL298W, strain CLA4, hits give low values 0.972 | S. cerevisiae deletion strains, locus YNL307C, strain MCK1, hits give low values 1.01 | S. cerevisiae deletion strains, locus YNL322C, strain KRE1 (second series), hits give low values 0.968 | S. cerevisiae deletion strains, locus YNL322C, strain KRE1, hits give low values 0.989 | S. cerevisiae deletion strains, locus YNR049C, strain mso1, hits give low values 0.979 | S. cerevisiae deletion strains, locus YNR052C, strain pop2, hits give low values 1.02 | S. cerevisiae deletion strains, locus YOL006C, strain TOP1, hits give low values 1.04 | S. cerevisiae deletion strains, locus YOL012C, strain htz1 1.2 | S. cerevisiae deletion strains, locus YOL147C, strain pex11, hits give low values 0.997 | S. cerevisiae deletion strains, locus YOR001W, strain rrp6, hits give low values 0.984 | S. cerevisiae deletion strains, locus YOR061W, strain CKA2, hits give low values 0.994 | S. cerevisiae deletion strains, locus YOR069W, strain VPS5, hits give low values 0.989 | S. cerevisiae deletion strains, locus YOR070C, strain gyp1, hits give low values 0.987 | S. cerevisiae deletion strains, locus YOR080W, strain dia2, hits give low values 0.962 | S. cerevisiae deletion strains, locus YOR083W, strain WHI5, hits give low values 1.01 | S. cerevisiae deletion strains, locus YOR106W, strain vam3, hits give low values 1.02 | S. cerevisiae deletion strains, locus YOR136W, strain idh2, hits give low values 1.03 | S. cerevisiae deletion strains, locus YOR144C, strain elg1, hits give low values 1 | S. cerevisiae deletion strains, locus YOR184W, strain ser1, hits give low values 1.04 | S. cerevisiae deletion strains, locus YOR231W, strain MKK1, hits give low values 0.963 | S. cerevisiae deletion strains, locus YOR265W, strain rbl2, hits give low values 0.985 | S. cerevisiae deletion strains, locus YOR270C, strain vph1, hits give low values 1.02 | S. cerevisiae deletion strains, locus YOR290C, strain snf2, hits give low values 1 | S. cerevisiae deletion strains, locus YOR316C, strain cot1, hits give low values 1.01 | S. cerevisiae deletion strains, locus YPL051W, strain arl3, hits give low values 0.983 | S. cerevisiae deletion strains, locus YPL055C, strain LGE1, hits give low values 1.03 | S. cerevisiae deletion strains, locus YPL078C, strain atp4, hits give low values 0.971 | S. cerevisiae deletion strains, locus YPL106C, strain sse1, hits give low values 0.952 | S. cerevisiae deletion strains, locus YPL240C, strain hsp82, hits give low values 0.973 | S. cerevisiae deletion strains, locus YPL241C, strain CIN2, hits give low values 0.99 | S. cerevisiae deletion strains, locus YPL256C, strain CLN2, hits give low values 0.949 | S. cerevisiae deletion strains, locus YPR119W, strain clb2, hits give low values 0.986 | S. cerevisiae deletion strains, locus YPR141C, strain kar3, hits give low values 1.03 | S. cerevisiae deletion strains, locus YPR163C, strain tif3, hits give low values 1.02 | S. cerevisiae deletion strains, locus YPR167C, strain met16, hits give low values 1.01 | S. cerevisiae deletion strains, strain wtn01, hits give low values 1.01 | S. cerevisiae strains, strain wild type, hits give low values 0.992

From PubChem BioAssay AID1159580 (chemical genetic matrix, 2015)
